# Measured values reported in the supplement of paper PMC11732987, “Enantioselective OTUD7B fragment discovery through chemoproteomics screening and high-throughput optimisation” (Communications Chemistry, 2025).
# Unmarked numbers belong to inactive results.
# Key:
# Test in all cases: log2 ratio of Biotin-Ahx-Ub-VS probe labelling (fragment/DMSO); higher = less target engagement (more negative = stronger competition), active = hit call of the paper (q ≤ 0.05, log2 ratio ≤ -1)
# Settings in all cases: compound concentration: 200 uM; treatment time: 3 h
# OTUD6B = target: T1, OTUD6B (UniProt Q8N6M0)
# T1 sequence (whole entry): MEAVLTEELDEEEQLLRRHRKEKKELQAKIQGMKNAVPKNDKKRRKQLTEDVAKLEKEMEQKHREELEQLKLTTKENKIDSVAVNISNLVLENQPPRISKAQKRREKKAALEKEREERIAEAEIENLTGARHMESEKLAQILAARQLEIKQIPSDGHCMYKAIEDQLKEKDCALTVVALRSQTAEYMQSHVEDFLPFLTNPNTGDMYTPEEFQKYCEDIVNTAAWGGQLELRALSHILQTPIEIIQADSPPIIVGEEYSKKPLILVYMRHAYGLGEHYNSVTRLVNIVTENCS
# How it was run: (§1)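 Lysate from HEK293T cells, 495 µg per sample in Tris/CHAPS/IGEPAL buffer with protease inhibitors, was treated for 3 h in triplicate with fragment at 200 µM or vehicle. Biotin-Ahx-Ub-VS was next added at 0.5 µM final for 1 h. The labelled DUBs were enriched with NeutrAvidin, digested with LysC and trypsin, and run by diaPASEF LC-MS/MS, with values given as average log2 fragment/vehicle ratios by unpaired t-test on global-median-normalised Spectronaut quantities of proteins with ≥2 unique peptides.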
# OTUD7B = target: T2, OTUD7B (UniProt Q6GQQ9)
# T2 sequence (whole entry): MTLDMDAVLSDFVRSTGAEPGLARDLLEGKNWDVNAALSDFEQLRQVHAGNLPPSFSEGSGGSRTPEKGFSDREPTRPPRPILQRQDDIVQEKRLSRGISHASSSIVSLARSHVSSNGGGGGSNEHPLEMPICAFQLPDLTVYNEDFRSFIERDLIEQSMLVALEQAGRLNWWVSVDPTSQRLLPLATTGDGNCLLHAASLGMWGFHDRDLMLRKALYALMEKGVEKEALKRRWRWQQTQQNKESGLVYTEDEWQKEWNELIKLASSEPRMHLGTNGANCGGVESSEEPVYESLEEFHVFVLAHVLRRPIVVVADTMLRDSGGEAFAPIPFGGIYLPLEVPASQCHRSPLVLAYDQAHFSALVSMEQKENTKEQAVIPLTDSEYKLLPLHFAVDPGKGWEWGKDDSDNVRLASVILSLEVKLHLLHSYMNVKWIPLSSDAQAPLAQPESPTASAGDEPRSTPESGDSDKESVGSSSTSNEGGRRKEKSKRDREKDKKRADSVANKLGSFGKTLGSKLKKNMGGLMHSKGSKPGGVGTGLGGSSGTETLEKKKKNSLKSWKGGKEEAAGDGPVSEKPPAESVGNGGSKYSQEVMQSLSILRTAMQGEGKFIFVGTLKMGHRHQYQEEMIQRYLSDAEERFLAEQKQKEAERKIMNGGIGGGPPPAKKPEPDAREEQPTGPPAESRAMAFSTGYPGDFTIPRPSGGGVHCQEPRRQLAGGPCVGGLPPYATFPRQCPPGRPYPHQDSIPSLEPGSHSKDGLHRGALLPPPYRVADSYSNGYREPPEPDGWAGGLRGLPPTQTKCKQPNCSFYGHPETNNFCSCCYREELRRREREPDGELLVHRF
# How it was run: as §1
# PRPF8 = PRPF8 (UniProt Q6P2Q9)
# How it was run: as §1
# PSMD7 = target: T3, PSMD7 (UniProt P51665)
# T3 sequence (whole entry): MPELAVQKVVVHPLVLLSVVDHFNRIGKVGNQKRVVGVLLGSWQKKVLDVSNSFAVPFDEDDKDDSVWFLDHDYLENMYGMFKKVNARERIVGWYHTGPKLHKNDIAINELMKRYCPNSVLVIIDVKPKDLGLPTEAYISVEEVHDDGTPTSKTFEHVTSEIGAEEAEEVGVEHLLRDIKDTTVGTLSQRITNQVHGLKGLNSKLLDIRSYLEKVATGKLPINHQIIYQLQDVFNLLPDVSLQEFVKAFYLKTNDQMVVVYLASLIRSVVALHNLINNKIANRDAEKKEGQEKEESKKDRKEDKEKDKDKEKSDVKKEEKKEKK
# How it was run: as §1
# UCHL1 = UCHL1 (UniProt P09936)
# How it was run: as §1
# UCHL3 = target: T4, UCHL3 (UniProt P15374)
# T4 sequence (whole entry): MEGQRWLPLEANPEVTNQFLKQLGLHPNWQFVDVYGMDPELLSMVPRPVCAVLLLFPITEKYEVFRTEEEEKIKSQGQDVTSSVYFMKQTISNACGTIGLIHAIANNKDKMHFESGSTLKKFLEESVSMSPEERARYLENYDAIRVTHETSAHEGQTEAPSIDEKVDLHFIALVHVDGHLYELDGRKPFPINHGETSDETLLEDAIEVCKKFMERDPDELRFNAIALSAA
# How it was run: as §1
# UCHL5 = target: T5, UCHL5 (UniProt Q9Y5K5)
# T5 sequence (whole entry): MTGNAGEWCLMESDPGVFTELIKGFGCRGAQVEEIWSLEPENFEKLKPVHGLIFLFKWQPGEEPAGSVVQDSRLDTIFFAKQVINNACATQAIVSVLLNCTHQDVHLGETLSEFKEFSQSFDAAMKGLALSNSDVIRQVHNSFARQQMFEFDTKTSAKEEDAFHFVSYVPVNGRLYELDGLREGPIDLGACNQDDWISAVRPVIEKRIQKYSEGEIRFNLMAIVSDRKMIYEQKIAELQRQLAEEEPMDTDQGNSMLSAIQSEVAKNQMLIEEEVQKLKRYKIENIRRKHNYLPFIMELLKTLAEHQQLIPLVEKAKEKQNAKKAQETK
# How it was run: as §1
# USP10 = USP10 (UniProt Q14694)
# How it was run: as §1
# USP15 = target: T6, USP15 (UniProt Q9Y4E8)
# T6 sequence (whole entry): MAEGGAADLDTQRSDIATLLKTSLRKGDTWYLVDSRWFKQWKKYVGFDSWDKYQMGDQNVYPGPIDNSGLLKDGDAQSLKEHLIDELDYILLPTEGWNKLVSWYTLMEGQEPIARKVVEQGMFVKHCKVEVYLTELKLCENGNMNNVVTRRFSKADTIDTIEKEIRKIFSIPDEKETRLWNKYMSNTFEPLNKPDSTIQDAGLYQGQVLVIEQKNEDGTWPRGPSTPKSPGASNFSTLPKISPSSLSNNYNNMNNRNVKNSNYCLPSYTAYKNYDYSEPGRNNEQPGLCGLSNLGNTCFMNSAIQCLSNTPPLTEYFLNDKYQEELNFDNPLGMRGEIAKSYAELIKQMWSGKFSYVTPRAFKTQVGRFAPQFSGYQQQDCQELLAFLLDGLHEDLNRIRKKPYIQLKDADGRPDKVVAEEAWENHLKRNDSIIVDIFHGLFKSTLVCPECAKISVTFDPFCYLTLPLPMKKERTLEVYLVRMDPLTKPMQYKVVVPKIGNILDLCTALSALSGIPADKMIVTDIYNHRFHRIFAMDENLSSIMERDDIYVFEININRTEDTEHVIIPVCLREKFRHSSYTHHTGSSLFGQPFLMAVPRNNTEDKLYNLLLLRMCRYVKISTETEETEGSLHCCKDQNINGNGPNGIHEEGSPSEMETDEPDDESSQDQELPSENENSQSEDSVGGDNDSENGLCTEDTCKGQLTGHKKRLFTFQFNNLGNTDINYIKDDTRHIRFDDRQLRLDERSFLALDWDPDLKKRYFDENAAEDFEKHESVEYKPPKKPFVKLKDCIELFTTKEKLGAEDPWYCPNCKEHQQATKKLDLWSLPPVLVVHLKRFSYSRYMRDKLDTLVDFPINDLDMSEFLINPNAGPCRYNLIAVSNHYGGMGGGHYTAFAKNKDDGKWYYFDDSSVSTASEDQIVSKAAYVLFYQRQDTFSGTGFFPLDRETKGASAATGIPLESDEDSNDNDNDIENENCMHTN
# How it was run: as §1
# USP16 = USP16 (UniProt Q9Y5T5)
# How it was run: as §1
# Chain of USP10 (Q14694 whole entry): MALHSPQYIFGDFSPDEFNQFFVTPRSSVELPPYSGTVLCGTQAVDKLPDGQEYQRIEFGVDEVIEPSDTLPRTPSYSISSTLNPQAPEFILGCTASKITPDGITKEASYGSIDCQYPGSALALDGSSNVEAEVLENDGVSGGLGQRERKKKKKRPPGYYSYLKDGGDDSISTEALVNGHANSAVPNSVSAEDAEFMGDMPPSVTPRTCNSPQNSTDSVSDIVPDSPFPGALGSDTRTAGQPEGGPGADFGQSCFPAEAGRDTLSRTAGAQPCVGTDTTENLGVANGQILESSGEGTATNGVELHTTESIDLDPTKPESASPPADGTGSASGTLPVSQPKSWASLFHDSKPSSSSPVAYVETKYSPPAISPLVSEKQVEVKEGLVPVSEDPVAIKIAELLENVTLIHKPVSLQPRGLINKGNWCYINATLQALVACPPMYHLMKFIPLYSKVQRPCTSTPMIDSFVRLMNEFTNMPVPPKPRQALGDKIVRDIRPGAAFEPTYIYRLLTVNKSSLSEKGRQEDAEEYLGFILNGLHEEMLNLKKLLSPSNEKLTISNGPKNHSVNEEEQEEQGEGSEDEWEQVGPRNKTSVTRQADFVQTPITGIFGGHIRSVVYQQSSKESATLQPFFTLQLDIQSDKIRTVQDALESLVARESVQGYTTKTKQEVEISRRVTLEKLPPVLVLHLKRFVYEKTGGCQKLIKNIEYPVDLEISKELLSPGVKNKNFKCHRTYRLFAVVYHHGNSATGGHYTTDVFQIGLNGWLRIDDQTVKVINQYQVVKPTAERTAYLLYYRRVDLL
# Chain of UCHL1 (P09936 whole entry, looked up): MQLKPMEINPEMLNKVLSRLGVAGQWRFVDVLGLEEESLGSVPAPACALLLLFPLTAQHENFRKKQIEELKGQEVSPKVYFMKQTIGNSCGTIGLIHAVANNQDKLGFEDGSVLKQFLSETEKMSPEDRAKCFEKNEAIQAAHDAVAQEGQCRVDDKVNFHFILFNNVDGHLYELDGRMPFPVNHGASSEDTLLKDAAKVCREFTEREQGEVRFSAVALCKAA
# Chain of USP16 (Q9Y5T5 whole entry, looked up): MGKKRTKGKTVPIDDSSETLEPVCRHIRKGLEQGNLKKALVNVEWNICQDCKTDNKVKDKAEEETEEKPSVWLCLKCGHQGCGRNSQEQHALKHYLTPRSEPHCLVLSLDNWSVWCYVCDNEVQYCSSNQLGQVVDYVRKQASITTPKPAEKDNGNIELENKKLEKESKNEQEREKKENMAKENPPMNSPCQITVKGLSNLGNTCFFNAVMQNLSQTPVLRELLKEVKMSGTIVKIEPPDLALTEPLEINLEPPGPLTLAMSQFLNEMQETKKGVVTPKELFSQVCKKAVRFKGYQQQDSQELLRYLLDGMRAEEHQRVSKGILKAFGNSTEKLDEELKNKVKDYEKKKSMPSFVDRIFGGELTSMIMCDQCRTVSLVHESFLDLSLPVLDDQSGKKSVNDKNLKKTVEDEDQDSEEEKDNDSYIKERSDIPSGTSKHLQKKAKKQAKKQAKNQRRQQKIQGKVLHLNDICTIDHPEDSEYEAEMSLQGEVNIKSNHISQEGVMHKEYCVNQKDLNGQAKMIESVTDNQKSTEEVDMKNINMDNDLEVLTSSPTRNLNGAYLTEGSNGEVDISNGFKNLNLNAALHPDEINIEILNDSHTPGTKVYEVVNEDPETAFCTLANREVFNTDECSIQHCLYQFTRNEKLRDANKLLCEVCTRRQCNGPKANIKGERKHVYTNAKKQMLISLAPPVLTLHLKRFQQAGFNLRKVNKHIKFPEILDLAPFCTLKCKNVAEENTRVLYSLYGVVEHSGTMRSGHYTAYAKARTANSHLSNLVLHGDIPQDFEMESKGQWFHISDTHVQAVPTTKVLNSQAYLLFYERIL
smiles,measurement,setting,value
Cc1cccc2nc(CCNC(=O)CCl)cn12.Cl,log2 ratio of Biotin-Ahx-Ub-VS probe labelling,OTUD6B,-0.459
same,log2 ratio of Biotin-Ahx-Ub-VS probe labelling,OTUD7B,-0.556
same,log2 ratio of Biotin-Ahx-Ub-VS probe labelling,PRPF8,-0.224
same,log2 ratio of Biotin-Ahx-Ub-VS probe labelling,PSMD7,-0.141
same,log2 ratio of Biotin-Ahx-Ub-VS probe labelling,UCHL1,-2.08 (active)
same,log2 ratio of Biotin-Ahx-Ub-VS probe labelling,UCHL3,-0.0466
same,log2 ratio of Biotin-Ahx-Ub-VS probe labelling,UCHL5,-0.344
same,log2 ratio of Biotin-Ahx-Ub-VS probe labelling,USP10,-0.121
same,log2 ratio of Biotin-Ahx-Ub-VS probe labelling,USP15,-0.369
same,log2 ratio of Biotin-Ahx-Ub-VS probe labelling,USP16,0.0184
